Records with an inconclusive call do not appear. Where a structure was tested more than once in an assay, its records may differ in their call. The source made the active and inactive calls. Unless noted, calls follow the shape of the dose curve; as a rule, active = well fitted curve in the direction sought with a large enough effect in the repeat runs; inconclusive = weak or mixed curves; inactive = no such curve, though single readings can be large; an effect the other way counts as inactive or inconclusive.
Key:
[1] = A CellTox Green Cytotoxicity Assay to monitor cytotoxicity in HEK293 cells - 32 hour (AID 1224881); also: nearly all actives have a fitted effect of over 40% in size; also: potency is read from the fitted curve at half-maximal effect
Procedure, shortened: (§1)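 Nonlytic real-time cytotoxicity: HEK293 + CellTox Green reagent plated, 5 h preincubation, pintool compound addition (23 nL in DMSO), 37 C for 40 h, fluorescence measured at successive time points.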

[2] = A CellTox Green Cytotoxicity Assay to monitor cytotoxicity in HepG2 cells - 8 hour (AID 1224890); also: nearly all actives have a fitted effect of over 45% in size
Procedure, shortened: (§2)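 Read-out is fluorescence of a cyanine dye excluded from live cells that stains DNA of dead HepG2 cells, with signal proportional to cytotoxicity. Plates were read at 0, 8, 16, 24, 32 and 40 h after compound addition.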

[3] = qHTS assay to identify small molecule antagonists of the androgen receptor (AR) signaling pathway using the MDA cell line in the presence of 0.5 nM R1881 - cell viability counter screen (AID 1259242); also: nearly all actives have a fitted effect of over 45% in size
Procedure, shortened: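 Counter screen for cytotoxicity run in the same wells as the AR antagonist reporter screen: MDA-kb2 cells were treated 16 hr with test compounds and 0.5 nM R1881, then live-cell protease activity was measured by fluorescence.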

[4] = molecular target: Estrogen receptor (Homo sapiens) (UniProt P03372); experiment: qHTS assay to identify small molecule antagonists of the estrogen receptor alpha (ER-alpha) signaling pathway using the BG1 cell line in the presence of 0.1 nM 17-beta-estradiol (AID 1259244); also: nearly all actives have a fitted effect of over 50% in size
Sequence of Estrogen receptor (Homo sapiens) (P03372 whole entry, looked up): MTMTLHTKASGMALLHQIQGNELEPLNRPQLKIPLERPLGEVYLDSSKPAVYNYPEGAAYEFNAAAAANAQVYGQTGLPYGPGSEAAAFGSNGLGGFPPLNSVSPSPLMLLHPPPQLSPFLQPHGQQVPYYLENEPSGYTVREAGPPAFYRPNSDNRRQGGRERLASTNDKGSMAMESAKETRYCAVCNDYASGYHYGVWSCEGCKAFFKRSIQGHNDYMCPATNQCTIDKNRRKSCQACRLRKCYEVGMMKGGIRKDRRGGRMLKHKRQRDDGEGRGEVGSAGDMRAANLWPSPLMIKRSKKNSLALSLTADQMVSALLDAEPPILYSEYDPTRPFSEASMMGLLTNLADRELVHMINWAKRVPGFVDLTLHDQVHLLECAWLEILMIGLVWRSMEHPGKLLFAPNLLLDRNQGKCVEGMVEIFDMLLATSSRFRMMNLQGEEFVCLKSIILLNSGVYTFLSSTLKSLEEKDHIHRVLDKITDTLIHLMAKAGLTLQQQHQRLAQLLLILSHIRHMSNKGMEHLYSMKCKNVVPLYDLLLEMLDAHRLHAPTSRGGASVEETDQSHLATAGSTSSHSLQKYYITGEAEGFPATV
Procedure, shortened: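 Cells: VM7Luc4E2, endogenous ER-alpha, 4x ERE-luc stable. Pre-culture 5 d, phenol red-free, charcoal-stripped FBS. Plated 24 h, compound + E2 0.1 nM final, 22 h 37C/5% CO2. Readout ONE-Glo luminescence.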

[5] = qHTS assay to identify small molecule HDAC inhibitors (AID 1259364); also: top concentration of the series differs between compounds; nearly all actives have a fitted effect of over 45% in size
Procedure, shortened: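 Luminescence from a cell-permeant luminogenic class I/II HDAC substrate reports endogenous deacetylase activity in intact HCT-116 cells treated with compounds for 2 h.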

[6] = qHTS assay to identify small molecule HDAC inhibitors - cell viability counter screen (AID 1259365); also: series mostly up to about 92 µM; nearly all actives have a fitted effect of over 50% in size
Procedure, shortened: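 Cytotoxicity was gauged in wild-type HCT-116 cells after a brief 2hr treatment with DMSO-dissolved compounds at 37C and 5% CO2, using CellTiter-Glo luminescence developed for 30min at room temperature.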

[7] = qHTS assay to identify small molecule agonists of the sonic hedgehog signaling (Shh) pathway - cell viability counter screen (AID 1259366); also: nearly all actives have a fitted effect of over 50% in size
Procedure, shortened: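 Stable Gli1-Luc NIH/3T3 clone, 2,000 cells/well. Compound exposure 24hr at 37C. Read-out: CellTiter-Fluor fluorescence.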

[8] = qHTS assay to identify small molecule antagonists of the sonic hedgehog signaling (Shh) pathway - cell viability counter screen (AID 1259367); also: nearly all actives have a fitted effect of over 55% in size
Procedure, shortened: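 After a 4 hr settling period, 3T3 Gli1-Luc cells were treated with DMSO-dissolved chemicals and conditioned medium, kept 24 hr at 37C in 5% CO2, and assayed for viability by CellTiter-Fluor fluorescence following 1 hr reagent incubation.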

[9] = qHTS assay to identify small molecule agonists of the sonic hedgehog signaling (Shh) pathway (AID 1259368; calls by dose curve;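 also: NIH/3T3-derived 3T3Gli1-Luc cells carrying a stable Gli1-driven firefly luciferase reporter; series mostly up to about 92 µM; nearly all actives have a fitted effect of over 15% in size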)
Procedure, shortened: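 3T3Gli1-Luc (NIH/3T3 clone, stable Gli1-Luc); 4 hr pre-incubation, then cpd in DMSO 24 hr, 37 C/5% CO2; luciferase reagent 30 min RT; luminescence.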

[10] = A CellTox Green Cytotoxicity Assay to monitor cytotoxicity in HepG2 cells - 0 hour (AID 1224882); also: nearly all actives have a fitted effect of over 35% in size
Procedure, shortened: as §2

[11] = A CellTox Green Cytotoxicity Assay to monitor cytotoxicity in HepG2 cells - 32 hour (AID 1224883); also: nearly all actives have a fitted effect of over 50% in size
Procedure, shortened: as §2

[12] = A CellTox Green Cytotoxicity Assay to monitor cytotoxicity in HEK293 cells - 8 hour (AID 1224884); also: nearly all actives have a fitted effect of over 35% in size
Procedure, shortened: as §1

[13] = qHTS RealTime-Glo MT Cell Viability Assay in HEK293 cells - 24 hour (AID 1224886); also: nearly all actives have a fitted effect of over 50% in size; also: potency is read from the fitted curve at half-maximal effect
Procedure, shortened: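 Nonlytic real-time viability readout: viable cells convert prosubstrate to NanoLuc substrate, giving luminescence proportional to live cell number. HEK293, 600 cells/well, compound added after 5 h, continuous culture at 37 C.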

[14] = qHTS RealTime-Glo MT Cell Viability Assay in HEK293 cells - 8 hour (AID 1224887)
Procedure, shortened: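 Cells were seeded together with NanoLuc luciferase and a prosubstrate that viable cells reduce to a luciferase substrate. After a 5 h incubation at 37 C/5% CO2, compounds were added and luminescence was measured repeatedly during 40 h of treatment.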

[15] = A CellTox Green Cytotoxicity Assay to monitor cytotoxicity in HEK293 cells - 16 hour (AID 1224888); also: nearly all actives have a fitted effect of over 35% in size
Procedure, shortened: as §1

[16] = qHTS RealTime-Glo MT Cell Viability Assay in HepG2 cells - 0 hour (AID 1224889); also: nearly all actives have a fitted effect of over 50% in size
Procedure, shortened: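 Luminescence read-out: viable HepG2 cells reduce a prosubstrate to a NanoLuc substrate, giving a signal proportional to live cell number. Reads taken at 0, 8, 16, 24, 32 and 40 h of compound exposure at 37 C.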

[17] = qHTS assay to identify small molecule antagonists of the estrogen receptor alpha (ER-alpha) signaling pathway using the BG1 cell line in the presence of 0.1 nM 17-beta-estradiol - cell viability counter screen (AID 1259241); also: nearly all actives have a fitted effect of over 40% in size
Procedure, shortened: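 Viability in VM7Luc4E2 cells after 22 hr compound exposure under 0.1 nM 17beta-estradiol stimulation, by CellTiter-Fluor.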

Measured: Potency

[Na+]
inactive: [1] | [2] | [3] | [4] | [5] | [6] | [7] | [8] | [9]

C=CCCCCCCCCCC
not listed: [4]
inactive: all other assays above

ClC/C=C/CCl
inactive: all assays above

CC(C)(C)c1cccc(C(C)(C)C)c1O
53.7 µM (active) and inactive: [1]
24 µM (active) and inactive: [13]
not listed: [14]
inactive: all other assays above

— PubChem BioAssay (Tox21)
